# PubChem BioAssay (Tox21)
# Records with an inconclusive call do not appear. Activity calls are given as the source filed them. The call rests on the fitted dose curve; in most records, active means well fitted cell-killing curve with a large enough effect in the repeat runs; inconclusive means weak or mixed curves, or effect the other way; inactive means no such curve, though single readings can be large or run the other way.
# Assay: qHTS assay to identify small molecule antagonists of the thyroid receptor (TR) signaling pathway - cell viability counter screen (AID 743064); further: nearly all actives have a fitted effect of over 50% in size
# Details: GH3.TRE-Luc viability, CellTiter-Fluor, 24 h; series mostly up to 70.3 µM; activity change, negative = cytotoxic: at the top concentration
# Description: National Center for Advancing Translational Sciences [NCATS]
# NIH Chemical Genomics Center [NCGC]
# U.S. Environmental Protection Agency [EPA]
# National Institutes of Environmental Health Sciences [NIEHS]
# National Toxicology Program [NTP]
# U.S. Food and Drug Administration [FDA]
# Thyroid receptor (TR), a nuclear hormone receptor, plays an important role in development, proliferation, differentiation, metabolism, brain function, and cardiovascular system. […] To profile the Tox21 10K compound library in TR signaling, a cell-based GH3-TRE-Luc assay (GH3.TRE-Luc cell line, developed by the laboratory of Dr. Albertinka J. Murk, Wageningen University) was used to measure the inhibition of TR. GH3 (rat pituitary tumor) cells stably expressing a TR activity sensor consisting of two TR response elements and a luciferase reporter gene. The cytotoxicity of the Tox21 compound library against the GH3.TRE-Luc cell line was tested in parallel by measuring the cell viability using CellTiter-Fluor assay (Promega, Madison, WI) in the same wells.
# Tox21 Assay Protocol Summary:
# GH3.TRE-Luc cells were dispensed at 1500 cells/4 uL/well into 1536-well white solid bottom plates using a Multidrop Combi dispenser (Thermo Fisher Scientific Inc., Waltham, MA). After the assay plates were incubated at 37 C for 4 hours, 23 nL of library compound or DMSO controls was transferred to the assay plates by a pintool station (Kalypsys, San Diego, CA), followed by addition of 1 ul of T3 (1 nM, final concentration in the wells) to stimulate TR transactivation. The assay plates were incubated at 37 C for 23.5 h, and then 1 uL of CellTiter-Fluor reagent (Promega, Madision, WI) of measuring cytotoxicity was added to each well using a Bioraptr Flying Reagent Dispenser (FRD) workstation (Beckman Coulter, Indianapolis, IN, USA). The plates were incubated at 37C and 5% CO2 for additional 30 min, and fluorescence intensity was measured by a ViewLux plate reader (PerkinElmer, Shelton, CT).
# On the % scale 0 is the no-effect control and ±100 the full control effect; potency means the concentration at half of the fitted maximal effect.
Compound,"activity change, negative = cytotoxic",Potency
CC(=O)N(O)CCCCCNC(=O)CCC(=O)N(O)CCCCCNC(=O)CCC(=O)N(O)CCCCCN,9.56% [at 32.5 µM] (inactive),
Cc1cccc(Oc2ccccc2)c1,-10.1% (inactive),
CC(C)CCCCCCOC(=O)c1ccc(C(=O)OCCCCCCC(C)C)c(C(=O)OCCCCCCC(C)C)c1,20.8% (inactive),
Cc1ncsc1CCO,-0.967% (inactive),
COC(=O)C(C)=O,-1.38% [at 95 µM] (inactive),
CCCCCCCCC(CO)CCCCCC (stereo not given),-21% (inactive),
CC/C(=C\C(=N/O)C(N)=O)C(C)[N+](=O)[O-] (stereo not given),-0.0637% (inactive),
c1ccc(-c2nc[nH]c2-c2ccccc2)cc1,-21.2% (inactive),
C1CCC2OC2C1 (stereo not given),-2.51% [at 95 µM] (inactive),
ClC(Cl)(Cl)c1ccc(C(Cl)(Cl)Cl)cc1,-8.79% (inactive),
NCCCOCCOCCOCCCN,2.05% (inactive),
CCCCCC/C=C/C=O,16.4% (inactive),
CCCCc1cc2ccccc2c(OCCN(C)C)n1,,8.04 µM (active)
C=C(C)C(=O)OCCN(C)C,9.06% [at 95 µM] (inactive),
CCCCOC(=O)c1ccccc1C(=O)OCC(CC)CCCC (stereo not given),23.8% (inactive),
COc1ccc([C@@H]2Sc3ccccc3N(CCN(C)C)C(=O)[C@@H]2OC(C)=O)cc1,,23.7 µM (active)
Cn1c(=O)c2c(ncn2CC(O)CO)n(C)c1=O (stereo not given),8.34% [at 32.5 µM] (inactive),
CC(C(=O)O)c1ccc(-c2ccccc2)c(F)c1 (stereo not given),,inactive
O=C(O)Cc1cc(I)c(Oc2ccc(O)c(I)c2)c(I)c1,3.84% [at 32.5 µM] (inactive),
CCCCCOC(=O)COc1cc(N2C(=O)C3=C(CCCC3)C2=O)c(F)cc1Cl,-30.4% (inactive),

Compound,"activity change, negative = cytotoxic",Potency
O=c1c2ccccc2nnn1CCl,0.304% (inactive),
OCC1CC2CC1C1CCC(CO)C21 (stereo not given),3.04% (inactive),
CCCCOCCOCCOCCOCCO,0.462% (inactive),
CN(c1nccc(=O)[nH]1)C1CCN(c2nc3ccccc3n2Cc2ccc(F)cc2)CC1,-6.01% (inactive),
CN1CCC(=C2c3ccccc3CCc3sccc32)CC1,,21.1 µM (active)
Nc1nc(N)c2nc(CNc3ccc(C(=O)N[C@@H](CCC(=O)O)C(=O)O)cc3)cnc2n1,21.1% (inactive),
C[Si](C)O[Si](C)(C)O[Si](C)(C)O[Si](C)C,20.6% (inactive),
O=C(C(=O)c1ccc(Br)cc1)c1ccc(Br)cc1,11.3% [at 32.5 µM] (inactive),
CCCc1ccccc1,11.8% (inactive),
Cc1cccc(OCCOc2cccc(C)c2)c1,-2.17% [at 95 µM] (inactive),
Oc1ccc(Cc2ccccc2)cc1,-21.2% (inactive),
CCCC(C)C,0% [at 95 µM] (inactive),
CCOc1ccc(NC(=O)CC(C)=O)cc1,1.58% (inactive),
NC(N)=NN=C(/C=C/c1ccc([N+](=O)[O-])o1)/C=C/c1ccc([N+](=O)[O-])o1,,1.68 µM (active)
CN1CCC(=C2c3ccccc3C=Cc3ccccc32)CC1,,15 µM (active)
CC(=O)[C@@]1(O)CC[C@H]2[C@@H]3C[C@H](C)C4=CC(=O)CC[C@]4(C)[C@H]3CC[C@@]21C,2.38% (inactive),
CCc1nn(C2CCCCC2)c2cc(C3(C#N)CCC(C(=O)O)CC3)ccc12 (stereo not given),,34.4 µM (active)
CCCCCCCCCO,16.8% (inactive),
C#CCOC(=O)[C@@H](C)Oc1ccc(Oc2ncc(Cl)cc2F)cc1,7.78% (inactive),
O=S1(=O)N=C(O)c2ccccc21,-4.35% (inactive),
